Measured values as given in PubChem BioAssay (EPA / NIEHS).
Where “and” joins values, the source holds several entries; their conditions need not be identical. Equal values may be shown once. Inconclusive results are not listed. A structure can be active in one record and inactive in another. Calls of active or inactive are those of the source. Rule for the calls, unless noted: active = hit-call score of the fitted dose curve at least 0.9, where 1 is the maximum; inactive = score below 0.9.

What was measured:
[1] = read-out: Signal transducer and activator of transcription 3 (Homo sapiens) (UniProt P40763); assay: LTEA_HepaRG_STAT3: Life Technologies and Expression Analysis (LTEA) Assay for Signal transducer and activator of transcription (STAT3) using HepaRG (AID 2283529); settings: mRNA level, 48 h; actives raise or lower the signal
Procedure, shortened: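 In this transcriptional endpoint, HepaRG cultures receive test chemicals at up to 100 uM for 48 h, tested in duplicate. STAT3 mRNA is normalized to ACTB, GAPDH and POLR2A.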

[2] = read-out: solute carrier (SLCO1B1), SLCO1B1 (gene 10599); assay: LTEA_HepaRG_SLCO1B1: Life Technologies and Expression Analysis (LTEA) Assay for solute carrier (SLCO1B1) using HepaRG (AID 2283530); settings: mRNA level, 48 h; actives raise or lower the signal
Procedure, shortened: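 HepaRG, serum-free induction medium, 48 h dosing, 8-pt half-log from 100 uM, 0.5% DMSO vehicle, duplicates. Readout: SLCO1B1 mRNA, qRT-PCR, ACTB/GAPDH/POLR2A normalization; up or down fit vs DMSO.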

[3] = read-out: sulfotransferase 2A1 (SULT2A1), SULT2A1 (gene 6822); assay: LTEA_HepaRG_SULT2A1: Life Technologies and Expression Analysis (LTEA) Assay for sulfotransferase 2A1 (SULT2A1) using HepaRG (AID 2283531); settings: mRNA level, 48 h; actives raise or lower the signal
Procedure, shortened: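 Transcript levels of SULT2A1, quantified by qRT-PCR and normalized to three housekeeping genes, serve as the readout. Human HepaRG cultures receive test chemicals for 48 h at up to 100 uM in half-log steps, with 0.5% DMSO vehicle.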

[4] = read-out: Transforming Growth Factor (TGFA), TGFA (gene 7039); assay: LTEA_HepaRG_TGFA: Life Technologies and Expression Analysis (LTEA) Assay for Transforming Growth Factor (TGFA) using HepaRG (AID 2283532); settings: mRNA level, 48 h; actives raise or lower the signal
Procedure, shortened: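 Gene expression of TGFA was quantified by qRT-PCR after human HepaRG cells were treated for 48 h with test chemicals (eight concentrations, highest 100 uM, 0.5% DMSO). Activity in either direction was fitted relative to DMSO.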

[5] = read-out: Transforming Growth Factor (TGFB1), TGFB1 (gene 7040); assay: LTEA_HepaRG_TGFB1: Life Technologies and Expression Analysis (LTEA) Assay for Transforming Growth Factor (TGFB1) Transporter using HepaRG (AID 2283533); settings: mRNA level, 48 h; actives raise or lower the signal
Procedure, shortened: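 HepaRG, 48 h post-plating, switched to serum-free induction medium; chemicals 100 uM top, half-log, 8 pts, 0.5% DMSO, dup; 48 h exposure; RNA → Fluidigm TaqMan qRT-PCR; norm ACTB/GAPDH/POLR2A; bidirectional fit vs DMSO.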

[6] = read-out: TIMP1, TIMP1 (gene 7076); assay: LTEA_HepaRG_TIMP1: Life Technologies and Expression Analysis (LTEA) Assay for TIMP1 using HepaRG (AID 2283534); settings: mRNA level, 48 h; actives raise or lower the signal;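 note: TaqMan qRT-PCR signal normalized to ACTB GAPDH and POLR2A housekeeping genes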
Procedure, shortened: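 Readout is TIMP1 mRNA level measured by qRT-PCR and normalized to three housekeeping genes. Human HepaRG cells were treated for 48 h in duplicate at eight concentrations up to 100 uM (0.5% DMSO); gain or loss fitted against DMSO.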

[7] = read-out: Tumor necrosis factor receptor 1 (TNFRSF1A), TNFRSF1A (gene 7132); assay: LTEA_HepaRG_TNFRSF1A: Life Technologies and Expression Analysis (LTEA) Assay for Tumor necrosis factor receptor 1 (TNFRSF1A) using HepaRG (AID 2283535); settings: mRNA level, 48 h; actives raise or lower the signal
Procedure, shortened: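 Read-out is TNFRSF1A transcript level by TaqMan qRT-PCR, normalized to three housekeeping genes, scored as gain or loss of signal versus 0.5% DMSO. Human HepaRG cells received test chemicals for 48 h at up to 100 uM (half-log series).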

[8] = read-out: Thyroid Hormone Responsive (THRSP), THRSP (gene 7069); assay: LTEA_HepaRG_THRSP: Life Technologies and Expression Analysis (LTEA) Assay for Thyroid Hormone Responsive (THRSP) using HepaRG (AID 2283536); settings: mRNA level, 48 h; actives raise or lower the signal
Procedure, shortened: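 Cell model: human HepaRG, approx. 100,000 cells/well, 0.5% DMSO vehicle. Exposure lasts 48 h; phenobarbital 1 mM serves as induction positive control. Gene expression is measured by qRT-PCR against three endogenous control genes.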

[9] = read-out: UDP glucuronosyltransferase (UGT1A1), UGT1A1 (gene 54658); assay: LTEA_HepaRG_UGT1A1: Life Technologies and Expression Analysis (LTEA) Assay for UDP glucuronosyltransferase (UGT1A1) using HepaRG (AID 2283538); settings: mRNA level, 48 h; actives raise or lower the signal
Procedure, shortened: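 HepaRG, 48 h chemical exposure (top 100 uM, half-log 8-pt, 0.5% DMSO vehicle), duplicate wells; qRT-PCR (TaqMan, Fluidigm array) for UGT1A1 mRNA, housekeeping-normalized; bidirectional curve fit vs DMSO baseline.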

[10] = read-out: UDP glucuronosyltransferase (UGT1A6), UGT1A6 (gene 54578); assay: LTEA_HepaRG_UGT1A6: Life Technologies and Expression Analysis (LTEA) Assay for UDP glucuronosyltransferase (UGT1A6) using HepaRG (AID 2283539); settings: mRNA level, 48 h; actives raise or lower the signal
Procedure, shortened: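 HepaRG, 48 h post-plating switch to serum-free induction medium; chemical 48 h, 100 uM top, half-log x8, duplicate, 0.5% DMSO. Phenobarbital 1mM induction control. UGT1A6 mRNA by TaqMan qRT-PCR; gain/loss fit vs DMSO.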

[11] = LTEA_HepaRG_LDH_cytotoxicity: Cytotoxicity Assessment in the Life Technologies and Expression Analysis (LTEA) Assay (AID 2283563; active = hit-call score of the fitted dose curve at least 0.9, where 1 is the maximum;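 for AC50: LDH activity released into spent culture medium as a marker of cell death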)
Procedure, shortened: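 Cells were thawed and plated for 48 h. Medium was then replaced with serum-free induction medium. Chemicals (8 half-log points, maximum 100 uM, 0.5% DMSO) were added in duplicate for 48 h, after which spent medium was assayed for LDH.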

[12] = ATG_XTT_Cytotoxicity: Cytotoxicity Assessment in the Attagene TRANS-FACTORIAL HepG2 Assay (AID 2283584; active = hit-call score of the fitted dose curve at least 0.9, where 1 is the maximum;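 for AC50: cells exposed to compound for 24 h before reading; active means loss of viability signal versus DMSO baseline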)
Procedure, shortened: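 Cells: human HepG2, transiently transfected with MRTU reporter constructs. Exposure 24 h. Readout: XTT, cell number. Baseline/neg ctrl DMSO; loss-of-signal scored.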

[13] = read-out: succinate dehydrogenase complex iron sulfur subunit B (SDHB), SDHB (gene 6390); assay: LTEA_HepaRG_SDHB: Life Technologies and Expression Analysis (LTEA) Assay for succinate dehydrogenase complex iron sulfur subunit B (SDHB) using HepaRG (AID 2283528); settings: mRNA level, 48 h; actives raise or lower the signal
Procedure, shortened: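 SDHB transcript level read by TaqMan qRT-PCR, housekeeping-normalised (ACTB, GAPDH, POLR2A), after 48 h chemical treatment of plated HepaRG cells; eight concentrations top 100 uM, half-log steps, 0.5% DMSO, duplicates; fitted both directions against DMSO.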

[14] = read-out: X-box binding protein 1 (XBP1), XBP1 (gene 7494); assay: LTEA_HepaRG_XBP1: Life Technologies and Expression Analysis (LTEA) Assay for X-box binding protein 1 (XBP1) using HepaRG (AID 2283540); settings: mRNA level, 48 h; actives raise or lower the signal
Procedure, shortened: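 Transcript levels of XBP1, measured by qRT-PCR and normalised to three housekeeping genes, were fitted bidirectionally relative to 0.5% DMSO controls. Human HepaRG cells received eight-point half-log dilutions from 100 uM for 48 h.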

[15] = read-out: Cellular tumor antigen p53 (Homo sapiens) (UniProt P04637); assay: LTEA_HepaRG_TP53: Life Technologies and Expression Analysis (LTEA) Assay for Tumor Protein P53 (TP53) using HepaRG (AID 2283537); settings: mRNA level, 48 h; actives raise or lower the signal
Procedure, shortened: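 TP53 transcript measured by qRT-PCR, normalized to three housekeeping genes, after 48 h treatment of human HepaRG cultures with chemicals from 100 uM downward in half-log steps (0.5% DMSO vehicle, serum-free induction medium). Up- or down-regulation fitted against DMSO.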

[16] = TOX21_p53_BLA_p2_viability: Viability Assessment in the Tox21 HCT-116 p53 Agonism Beta-lactamase Assay, Phase 2 (AID 2283591; active = hit-call score of the fitted dose curve at least 0.9, where 1 is the maximum;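 note: compound exposure lasted 16 h at 37 °C; actives lower the ATP signal meaning cytotoxicity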)
Procedure, shortened: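 HCT-116 p53-bla cells (4000/well) rested 5 h at 37C, then received compounds in DMSO (217-fold dilution) for 16 h at 37C, 5% CO2. After the CCF4 read, CellTiter-Glo was added; ATP luminescence was read after 30 min at room temperature.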

[17] = TOX21_p53_BLA_p3_viability: Viability Assessment in the Tox21 HCT-116 p53 Agonism Beta-lactamase Assay, Phase 3 (AID 2283593; active = hit-call score of the fitted dose curve at least 0.9, where 1 is the maximum;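 note: cells exposed to compound for 16 h before reading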)
Procedure, shortened: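 HCT-116 cells (4000/well) rested 5 h at 37C, then got DMSO compounds by pin tool (217-fold dilution) for 16 h at 37C, 5% CO2. After the bla read, CellTiter-Glo was added and luminescence read at 30 min, room temperature.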

[18] = target: Cellular tumor antigen p53 (Homo sapiens) (UniProt P04637); assay: TOX21_p53_BLA_p3_ratio: Tox21 HCT-116 p53 Agonism Beta-lactamase Assay, Ratio, Phase 3 (AID 2283596; active = hit-call score of the fitted dose curve at least 0.9, where 1 is the maximum)
Procedure, shortened: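 Cells were seeded at 4000/well, rested 5 h at 37C, then dosed with DMSO compound solutions (217-fold dilution) for 16 h. CCF4-AM substrate was loaded for 2 h at room temperature, and the 460/530 nm emission ratio was fitted for gain of signal versus DMSO.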

[19] = TOX21_p53_BLA_p4_viability: Viability Assessment in the Tox21 HCT-116 p53 Agonism Beta-lactamase Assay, Phase 4 (AID 2283597; active = hit-call score of the fitted dose curve at least 0.9, where 1 is the maximum;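 note: hits lower the luminescence signal meaning cytotoxicity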)
Procedure, shortened: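 Readout: ATP luminescence (CellTiter-Glo), measured 30 min after reagent addition at RT. The reagent followed a 2 h CCF4-AM incubation, and the cells had been exposed to compound for 16 h at 37C.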

[20] = target: Cellular tumor antigen p53 (Homo sapiens) (UniProt P04637); assay: TOX21_p53_BLA_p2_ratio: Tox21 HCT-116 p53 Agonism Beta-lactamase Assay, Ratio, Phase 2 (AID 2283592; active = hit-call score of the fitted dose curve at least 0.9, where 1 is the maximum)
Procedure, shortened: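 Plated HCT116 p53-bla cells (4000/well) received compound after 5 h, then 16 h at 37C/5% CO2. CCF4-AM added, 2 h RT. Ratio of 460 to 530 nm emission taken as the p53 reporter signal.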

Measured: AC50

Chain of Signal transducer and activator of transcription 3 (Homo sapiens) (P40763 whole entry, looked up): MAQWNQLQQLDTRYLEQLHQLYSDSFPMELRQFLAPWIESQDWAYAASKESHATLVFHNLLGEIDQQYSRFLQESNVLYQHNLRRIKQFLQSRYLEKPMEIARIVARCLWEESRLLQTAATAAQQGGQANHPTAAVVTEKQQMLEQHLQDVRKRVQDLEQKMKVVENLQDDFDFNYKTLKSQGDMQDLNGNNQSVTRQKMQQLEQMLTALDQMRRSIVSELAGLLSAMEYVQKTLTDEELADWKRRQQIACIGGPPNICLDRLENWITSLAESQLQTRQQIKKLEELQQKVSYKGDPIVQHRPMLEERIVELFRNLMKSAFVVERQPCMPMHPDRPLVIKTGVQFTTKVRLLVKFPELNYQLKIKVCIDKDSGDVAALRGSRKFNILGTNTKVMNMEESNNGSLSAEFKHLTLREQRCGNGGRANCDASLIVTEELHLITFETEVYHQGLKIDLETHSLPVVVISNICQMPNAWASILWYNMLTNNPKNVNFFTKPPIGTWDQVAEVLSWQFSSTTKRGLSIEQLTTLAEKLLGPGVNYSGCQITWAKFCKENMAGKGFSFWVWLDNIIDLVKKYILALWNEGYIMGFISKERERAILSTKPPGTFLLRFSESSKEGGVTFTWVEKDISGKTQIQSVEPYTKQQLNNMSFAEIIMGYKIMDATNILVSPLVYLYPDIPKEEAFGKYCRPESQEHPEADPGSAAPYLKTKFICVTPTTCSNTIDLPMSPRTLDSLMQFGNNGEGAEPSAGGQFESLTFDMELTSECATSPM
Chain of Cellular tumor antigen p53 (Homo sapiens) (P04637 whole entry, looked up): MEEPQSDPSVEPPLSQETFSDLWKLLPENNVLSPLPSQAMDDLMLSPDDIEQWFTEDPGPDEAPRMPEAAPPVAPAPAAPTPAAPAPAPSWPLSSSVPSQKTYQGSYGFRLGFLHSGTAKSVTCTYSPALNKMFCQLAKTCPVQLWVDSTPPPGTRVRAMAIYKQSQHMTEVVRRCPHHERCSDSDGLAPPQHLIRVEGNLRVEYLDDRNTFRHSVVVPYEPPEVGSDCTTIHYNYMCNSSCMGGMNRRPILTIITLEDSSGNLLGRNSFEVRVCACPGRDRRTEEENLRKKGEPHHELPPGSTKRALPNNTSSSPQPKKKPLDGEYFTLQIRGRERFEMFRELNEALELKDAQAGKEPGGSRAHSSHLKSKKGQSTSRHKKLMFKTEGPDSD

CC(=O)[C@@]1(O)CC[C@H]2[C@@H]3CCC4=CC(=O)CC[C@]4(C)[C@H]3CC[C@@]21C
active: [8] 50 µM
not listed: [13] | [14] | [15] | [16] | [17] | [18] | [19] | [20]
inactive: all other assays above

CC(C)COC(=O)CCCCC(=O)OCC(C)C
not listed: [7] | [15] | [16] | [17] | [18] | [19] | [20]
inactive: all other assays above

O=C(O)c1cccnc1
not listed: [7] | [14] | [15] | [16] | [17] | [18] | [19] | [20]
inactive: all other assays above

CCCCC(CC)COP(=O)(OCC(CC)CCCC)OCC(CC)CCCC (configuration not stated)
active: [9] 13.3 µM
not listed: [7] | [13] | [20]
inactive: all other assays above

CC(=O)O[C@]1(C(C)=O)CC[C@H]2[C@@H]3C=C(Cl)C4=CC(=O)[C@@H]5C[C@@H]5[C@]4(C)[C@H]3CC[C@@]21C
inactive: [13] | [4] | [5] | [6] | [8] | [12]
active: [1] 50 µM | [2] 76.8 µM | [3] 50 µM | [9] 72.3 µM | [10] 73.3 µM | [11] 53.7 µM

c1ccc2occc2c1
not listed: [7] | [14]
inactive: all other assays above

CN(C)CCCN1c2ccccc2Sc2ccc(Cl)cc21
active: [3] 82.7 µM | [5] 12.5 µM | [8] 15.8 µM | [11] 38.4 µM | [12] 43.2 µM | [16] 73.4 µM | [20] 6.66 µM | [19] 36.8 µM and 73.4 µM
inactive: [1] | [2] | [4] | [6] | [7] | [15] | [9] | [10] | [20] | [17] | [18]

O=C1OC(c2ccc(O)cc2)(c2ccc(O)cc2)c2ccccc21
active: [2] 73.2 µM | [8] 80.3 µM | [9] 82 µM | [10] 72.6 µM
not listed: [7] | [14]
inactive: all other assays above

CCOCCOCCO
not listed: [7] | [14] | [19]
inactive: all other assays above

NC=O
not listed: [7] | [14] | [15] | [16] | [17] | [18] | [19] | [20]
inactive: all other assays above

C/C=C/C=C/C(=O)O
active: [9] 0.171 µM
not listed: [7] | [14] | [15] | [16] | [17] | [18] | [19] | [20]
inactive: all other assays above

Nc1nc(=S)c2[nH]cnc2[nH]1
inactive: [13] | [1] | [4] | [5] | [6] | [9] | [12]
active: [2] 11.4 µM | [3] 11.4 µM | [8] 9.18 µM | [10] 5.91 µM | [11] 32.9 µM

CC(C)NCC(O)c1ccc(O)c(O)c1 (configuration not stated)
inactive: [13] | [1] | [4] | [5] | [10]
active: [2] 0.136 µM | [3] 0.194 µM | [8] 0.179 µM | [9] 0.111 µM

O=C(O)c1[nH]n(-c2ccc(S(=O)(=O)O)cc2)c(=O)c1N=Nc1ccc(S(=O)(=O)O)cc1
active: [20] 0.000189 µM | [18] 0.0528 nM
inactive: [13] | [1] | [2] | [3] | [4] | [5] | [6] | [8] | [15] | [9] | [10] | [14] | [11] | [20] | [17] | [18] | [19]
